Source: PubChem (University of Kansas High Throughput Screening Laboratory)
mHTT CaM bind = disrupts binding of mutant huntingtin to calmodulin | P42858 | AlphaScreen His-mHTT/GST-CaM binding, luminescence | inhibition, % at 15 µM | 190,000 tested, 3.6% active | AID 1671202;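 note: 0% = both proteins with DMSO and 100% = one protein alone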
Pf apPOL block = Pf-apPOL DNA polymerase inhibition; Recombinant Pf-apPOL, molecular beacon fluorescence, 1.5 h; inhibition, % at 10 µM; 210,000 tested, 0.25% active
Numbers without * were called inactive; x = no result given. Compounds with a hit are over-represented: about 3.6% of the library has one in this group of screens. Cut-off read from the data, not from the text of the source: active = inhibition above about 50%; inactive = the rest.

SMILES	mHTT CaM bind	Pf apPOL block
NC(=O)C1(N2CCCCC2)CCN(C2CC(=O)N(c3ccc(Cl)c(Cl)c3)C2=O)CC1 (stereo unspecified)	4	4
COc1ccc(S(=O)(=O)N(CC(=O)Nc2cc(C)ccc2OC)c2ccc(Cl)cc2)cc1	-5	-5
CCOc1cc(C(Nc2ccccn2)c2ccc3cccnc3c2O)ccc1O (stereo unspecified)	100*	-12
COc1cccc(C2N(c3ccc(Cl)c(Cl)c3)C(=O)C3CCCN32)c1 (stereo unspecified)	99*	-4
O=C(c1ccccc1)C1CN(Cc2ccccc2)CCC1(O)c1ccccc1 (stereo unspecified)	70*	-1
N#CC1=C(N)OC(c2ccccc2)=C(n2cnc([N+](=O)[O-])c2)C1c1cccnc1 (stereo unspecified)	-1	-2
COc1cccc2cc(C(=O)Nc3ccc(C)cc3C)c(=O)oc12	1	-5
CCn1cc(/C=C2\C(=O)NC(=O)N(c3ccc(Br)cc3)C2=O)c2ccccc21	11	-5
CCn1ccc2sc(C)c(C(=O)N3CCN(c4ccccc4)CC3)c2c1=O	59*	-7
O=C(CSc1nccn1-c1cccc(Cl)c1)Nc1cc(C(F)(F)F)ccc1Cl	13	-5
COCCN1CCC(N2CCCN(C(=O)CCc3c(C)noc3C)CC2)C1=O (stereo unspecified)	9	-1
CCc1[nH]nc2c1C1(C(C#N)=C(N)O2)c2ccccc2-c2ccccc21	22	-4
CCOc1ccccc1NC(=O)C(=O)NCc1ccc(CC)cc1	-9	20
COc1cccc(CN[C@H]2CCC23CCC(C)CC3)c1 (stereo partly specified)	-12	-9
COc1ccc(C2CC(C(F)(F)F)n3nc(C(=O)Nc4cccc(C)c4)cc3N2)cc1 (stereo unspecified)	20	1
Fc1ccc(-c2n[nH]c(C3CCCNC3)n2)cc1 (stereo unspecified)	-14	4
CC1CCN(CCCNC(=O)C2CCc3sc(C(=O)N4CCOCC4)cc3C2)CC1 (stereo unspecified)	-1	-9
CCn1cnc2ccc(-c3noc(-c4cccc(OC)c4)n3)cc21	76*	0
O=C(Cn1cnc([N+](=O)[O-])n1)Nc1cc(Oc2cccc(Cl)c2)cc([N+](=O)[O-])c1	62*	3
COc1ccc(CN2CCc3nc(N4CCN(c5ncccn5)CC4)ncc3C2)c(OC)c1	100*	-1
CC(=O)Nc1ccc(Nc2nc(-c3ccccn3)cs2)cc1	92*	-7
Fc1cccc(Cl)c1C1Nc2cccc3cccc(c23)N1	49	x
CCCn1cc(S(=O)(=O)Nc2cccc(C)c2)c2cccnc21	-1	1
COc1ccc(C(=O)Oc2ccc3c(c2)OC(=Cc2ccc4c(c2)OCO4)C3=O)cc1OC	3	0
Oc1cccc2ccc(/C=C/c3ccc4c(c3)OCO4)nc12	37	-1
SMILES	mHTT CaM bind	Pf apPOL block
Cn1nc(C(=O)NCc2ccccc2)c2c1CCN(C(=O)COc1ccccc1)C2	56*	-9
O=C(CSc1cccc2cccnc12)N1CCCCC1	88*	-2
CCNC(=O)C1CCC(c2ccccc2)N(C(=O)c2ccc(Cl)cc2)C1 (stereo unspecified)	13	8
COc1cccc(CNC(=O)c2c(C)noc2-c2cccc(C(F)(F)F)c2)c1	-9	2
O=C(Nc1ccc(Br)cc1)c1noc2c1CCC2	-8	-6
O=C(Nc1nnc(-c2ccc(F)cc2)o1)c1ccc(S(=O)(=O)N2CCCc3ccccc32)cc1	-5	-72
CN(C)c1ccc(CCCNS(=O)(=O)c2ccc(Cl)s2)cc1	65*	-10
COc1ccc(CC(=O)N2CCCC2c2nc(-c3ccc(C)cc3)no2)cc1OC (stereo unspecified)	26	-3
Cc1ccccc1Cn1nc(C)c(NC(=O)c2noc3c2CCCC3)c1C	15	-2
O=C(c1ccccc1F)N1CCC2(CC1)NC(=O)N(Cc1ccccc1)C2=O	-1	-2
O=C(/C=C/c1ccccc1)NC(Nc1ccccc1)C(Cl)(Cl)Cl (stereo unspecified)	96*	-8
O=C(NCc1nc2ccccc2[nH]1)C1CCCN(c2ccc(-n3ccnc3)nn2)C1 (stereo unspecified)	-18	-3
Cn1ccc2c(-c3cncc4ccccc34)cc3c(c21)C1CCC3C1 (stereo unspecified)	100*	0
Cc1nn(Cc2ccccc2Cl)c(C)c1NC(=O)c1noc2c1CCCCC2	15	-6
Cc1cccc(NC(=O)c2cncc(Br)c2)c1	-7	0
COc1ccc(Br)cc1C1C(C(=O)Nc2ccc(Cl)cc2)=C(C)Nc2ncnn21 (stereo unspecified)	60*	-3
CCC1(C)N=C(c2ccc3c(c2)OCO3)CC(c2ccccc2O)N1 (stereo unspecified)	83*	-5
O=C(Nc1c2c(nn1-c1ccc(F)cc1)CSC2)c1ccc(Cl)c([N+](=O)[O-])c1	6	-7
Cc1ccc(-c2ncc(NC(=O)C3CCCC3)cn2)cc1	-1	1
